Data: PubChem BioAssay (NCI)
About 83,000 compounds went through this panel and 20% of them were active in at least one assay; those are over-represented in the sample as a whole.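 The endpoint reported here, percent growth, reads 100 for growth as untreated, 0 for no net growth and -100 for all cells dead.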 Activity calls are given as the source filed them. Rule for the calls: active = growth percent below 10; inactive = the rest.

Key:
Assay in all cases: NCI-60 one-dose screen, 48 h (100 = growth as untreated, 0 = no growth, -100 = all killed)
Conditions in all cases: 10 µM
[1] = tested on: SK-MEL-2 melanoma
[2] = tested on: SN12C renal
[3] = tested on: UO-31 renal
[4] = tested on: TK-10 renal
[5] = tested on: CAKI-1 renal
[6] = tested on: A498 renal
[7] = tested on: CCRF-CEM leukemia
[8] = tested on: MOLT-4 leukemia
[9] = tested on: RPMI-8226 leukemia
[10] = tested on: OVCAR-8 ovarian
[11] = tested on: OVCAR-5 ovarian
[12] = tested on: OVCAR-4 ovarian
[13] = tested on: SK-OV-3 ovarian
[14] = tested on: IGROV1 ovarian
[15] = tested on: OVCAR-3 ovarian
[16] = tested on: HS 578T breast
[17] = tested on: NCI/ADR-RES ovarian
[18] = tested on: ACHN renal
[19] = tested on: SR leukemia

Measured: growth

CCNC1(NC#N)CCCCC1
inactive: [1] 157% | [2] 100% | [3] 90.9% | [4] 141% | [5] 96.3% | [6] 98.3% | [7] 102% | [8] 108% | [9] 101% | [10] 84.4% | [11] 116% | [12] 113% | [13] 104% | [14] 115% | [15] 109% | [16] 103% | [17] 101%

COc1ccc(CCc2nc3cc(-c4c(C)noc4C)ccc3n2CCN2CCOCC2)cc1
inactive: [1] 49.6% | [2] 31.2% | [4] 24% | [5] 57.2% | [6] 58.6% | [7] 42.7% | [8] 73% | [19] 39% | [10] 34.6% | [11] 49.8% | [12] 30.8% | [13] 88.1% | [14] 48.3% | [16] 50.2% | [17] 57.1%
active: [18] -0.152% | [9] -5.7% | [15] 3.29%

COc1cc(OC)cc(N2CCN(C(=O)Nc3nc4cc(F)ccc4nc3OC)CC2)c1
inactive: [1] 42.1% | [2] 29.6% | [4] 47.5% | [18] 30.2% | [5] 29.7% | [7] 14.7% | [9] 22.7% | [10] 12.7% | [12] 44% | [13] 14.4% | [14] 17.6% | [16] 37.6%
active: [6] -8.09% | [8] 8.4% | [19] 8.23% | [15] -11.8% | [17] -2.42%

CC(C)OP(=O)(O)c1ncc(-c2ccc(C(F)(F)F)cc2)c(NC2CCCCCC2)n1
inactive: [1] 65.4% | [2] 54.4% | [3] 60.2% | [4] 67% | [5] 87% | [6] 89.5% | [7] 48.6% | [8] 80.4% | [10] 52.3% | [11] 84.6% | [12] 52% | [13] 85.2% | [14] 62.4% | [15] 12.1% | [16] 81.7% | [17] 97.5%
active: [9] 8.81%

O=C1/C(=C/c2ccc(O)cc2)Cc2ccc(Cl)cc21
inactive: [1] 93% | [2] 77.8% | [4] 127% | [18] 80% | [5] 68.3% | [6] 121% | [7] 67.7% | [8] 70.3% | [9] 120% | [10] 86.3% | [11] 111% | [12] 85.5% | [13] 111% | [14] 18.8% | [15] 93% | [16] 95.4% | [17] 94.2%

COc1cc(CSc2nc3ccc(C)cc3c(=O)n2-c2ccccc2)cc(OC)c1OC
active: [15] -1.43%
inactive: [1] 14.7% | [2] 37% | [4] 61.7% | [5] 27.6% | [6] 16% | [7] 15.8% | [8] 21.8% | [19] 20.3% | [9] 54.9% | [10] 52.9% | [11] 46.4% | [12] 57.2% | [13] 13.6% | [14] 33.2% | [16] 28.2% | [17] 17.8%

COc1cc(-c2cc(-c3ccc(C)cc3)nc3nc(N)[nH]c(=O)c23)ccc1Oc1ccnc2cc(Cl)ccc12
inactive: [1] 93% | [2] 74.2% | [4] 120% | [18] 93.4% | [5] 83.2% | [6] 73.4% | [7] 40.6% | [8] 49.1% | [19] 50.9% | [9] 60.1% | [10] 79.5% | [11] 115% | [12] 66.3% | [13] 95.3% | [14] 77.9% | [15] 84.1% | [16] 91.2% | [17] 100%

COc1ccc(-c2nnc(COc3ccc(NC(=O)Nc4cccc(C(F)(F)F)c4)cc3F)o2)cc1
inactive: [1] 36.8% | [2] 48.7% | [4] 75.3% | [18] 27.3% | [5] 50.6% | [6] 27.3% | [7] 47.7% | [8] 33.8% | [9] 33.6% | [10] 49.1% | [11] 82.5% | [12] 61.4% | [13] 103% | [14] 68.8% | [15] 56.9% | [16] 67.3% | [17] 54.8%
active: [19] 3.93%

COc1cccc(C(=O)NNc2nc(N3CCOCC3)nc(N3CCN(C(c4ccccc4)c4ccccc4)CC3)n2)c1
inactive: [1] 85.3% | [2] 75.3% | [3] 39.7% | [4] 86.7% | [5] 44.7% | [7] 85.1% | [8] 63.2% | [19] 65.6% | [9] 71.2% | [10] 82.5% | [11] 94.1% | [12] 73.4% | [13] 73.7% | [14] 67.4% | [15] 74.6% | [16] 80.1% | [17] 84.3%

CC(C)C[C@H](NC(=O)CCn1ccc2ccccc2c1=O)B(O)O
inactive: [1] 63.8% | [2] 63.7% | [3] 57.3% | [4] 12.8% | [5] 45.6% | [7] 12% | [9] 10.4% | [10] 72.4% | [11] 65.6% | [12] 85.9% | [13] 77.8% | [14] 93.6% | [15] 28.8% | [16] 63.3% | [17] 87.9%
active: [6] 7.69% | [8] 5.52% | [19] 8.08%

CCc1nn2c(-c3cc(OC)c(OC)c(OC)c3)c(-c3cc(OC)c(OC)c(OC)c3)nc2s1
inactive: [1] 44.5% | [2] 85.9% | [4] 73% | [18] 74% | [5] 71.4% | [6] 88.6% | [7] 80.8% | [8] 95.9% | [19] 61.9% | [9] 71.3% | [10] 95.6% | [11] 90% | [12] 72.6% | [13] 59.5% | [14] 88.8% | [15] 93.4% | [16] 37.1% | [17] 81.7%

C[N+]1(CC2CO2)CCCCCC1 (stereo not given)
inactive: [1] 118% | [2] 102% | [4] 114% | [18] 101% | [5] 100% | [6] 87.8% | [7] 109% | [8] 112% | [19] 106% | [9] 103% | [10] 106% | [11] 95.9% | [12] 94.3% | [13] 113% | [14] 112% | [15] 104% | [16] 114% | [17] 113%

O=C/C=C/c1ccc([N+](=O)[O-])cc1Cl
active: [19] 0.062%
inactive: [1] 94.2% | [2] 97.5% | [4] 139% | [18] 115% | [5] 107% | [6] 117% | [7] 42.6% | [8] 86.6% | [9] 82.1% | [10] 91.2% | [11] 115% | [12] 114% | [13] 104% | [14] 82.5% | [15] 108% | [17] 101%

CC(=O)Oc1c(C)c(C)c2c(c1C)CCC(C)(CC(=O)OCCCCCCCCCCC[P+](c1ccccc1)(c1ccccc1)c1ccccc1)O2 (stereo not given)
active: [1] -88.7% | [2] -82.3% | [4] -97% | [18] -95.4% | [5] -76.3% | [6] -20.5% | [7] 3.68% | [8] -23.6% | [19] -34.7% | [9] -49.8% | [10] -44.1% | [11] -37.4% | [12] -83.2% | [13] -18.4% | [14] -46.2% | [15] -90.5% | [16] -35.2% | [17] -42.5%

COc1ccc(Nc2nc(NCc3ccccc3)c3ccccc3n2)cc1
inactive: [1] 63.4% | [2] 69.5% | [4] 40.6% | [18] 15.6% | [5] 35.7% | [6] 38.9% | [7] 68.4% | [8] 81.8% | [19] 45.2% | [9] 75.9% | [11] 78.7% | [13] 13.4% | [14] 42.5% | [15] 14.8% | [17] 39.7%
active: [10] 6.75% | [12] -37.2% | [16] -3.28%

CCCCC(CC#N)(CCC)CCC
inactive: [1] 102% | [2] 106% | [3] 90.6% | [4] 92.7% | [5] 90.3% | [7] 94.7% | [8] 97.5% | [19] 93.6% | [9] 100% | [10] 104% | [11] 104% | [12] 93.2% | [13] 94.8% | [14] 102% | [15] 106% | [16] 113% | [17] 97.7%
